Inconclusive results are not listed. Active and inactive are the calls of the source. Unless noted, calls follow the shape of the dose curve; as a rule, active = well fitted curve in the direction sought with a large enough effect in the repeat runs; inconclusive = weak or mixed curves; inactive = no such curve, though single readings can be large; an effect the other way counts as inactive or inconclusive.
Assays:
[1] = qHTS assay to identify small molecule antagonists of the estrogen related receptor (ERR) signaling pathway from Tox21 library - cell viability counter screen (AID 1224834); also: nearly all actives have a fitted effect of over 30% in size
Method in brief: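 In this quantitative HTS format, ERR cells receive compounds in DMSO and are incubated for 17.5 h at 37 C. Live-cell protease activity is then detected with CellTiter-Fluor.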

[2] = target: Luciferin 4-monooxygenase (Photinus pyralis) (UniProt P08659); assay: qHTS assay to identify small molecule inhibitors of firefly luciferase (AID 1224835); also: nearly all actives have a fitted effect of over 25% in size
Method in brief: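 Biochemical qHTS: compounds run as interplate titrations against purified firefly enzyme, with D-luciferin and ATP each at its KM concentration. Light output recorded by CCD imaging.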

[3] = qHTS assay to identify small molecule agonists of the constitutive androstane receptor (CAR) signaling pathway - cell viability counter screen (AID 1224836); also: nearly all actives have a fitted effect of over 45% in size
Method in brief: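 Cells were seeded and incubated 4 hrs. Compounds were added across 15 concentrations together with PK11195 at 0.75 uM final. Plates were incubated 23 hrs at 37 C. CellTiter-Fluor was added and fluorescence measured.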

[4] = qHTS assay to identify small molecule antagonists of the constitutive androstane receptor (CAR) signaling pathway - cell viability counter screen (AID 1224837); also: nearly all actives have a fitted effect of over 45% in size
Method in brief: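 In quantitative HTS format, compounds at 15 concentrations were applied to HepG2 cells double-transfected with hCAR and CYP2B6-2.2kb under 50 nM CITCO stimulation; live-cell protease activity was read after 23 hr via CellTiter-Fluor.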

[5] = target: Nuclear receptor subfamily 1 group I member 3 (Homo sapiens) (UniProt Q14994); assay: qHTS assay to identify small molecule agonists of the constitutive androstane receptor (CAR) signaling pathway (AID 1224839);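 also: HepG2 cells stably carrying human CAR and a CYP2B6 luciferase reporter; nearly all actives have a fitted effect of over 15% in size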
Method in brief: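 Cells were plated and incubated 4 hrs, then dosed with compounds at 15 concentrations. PK11195 was added to 0.75 uM final. After 24 hrs at 37 C, luciferase luminescence was measured.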

[6] = qHTS assay to identify small molecule antagonists of the estrogen related receptor signaling pathway with the pleiotropic PPARgamma coactivator (PGC) from Tox21 10K library - cell viability counter screen (AID 1224840; active = well fitted cell-killing curve with a large enough effect in the repeat runs, not every such curve was filed as active; also: nearly all actives have a fitted effect of over 40% in size)
Method in brief: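 Viability counter screen, PGC/ERR cells: 17.5 h compound exposure at 37 C, CellTiter-Fluor fluorescence endpoint.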

[7] = target: Thyrotropin receptor (Homo sapiens) (UniProt P16473); assay: qHTS assay to identify small molecule agonists of the thyroid stimulating hormone receptor (TSHR) signaling pathway (AID 1224843; calls by dose curve; also: nearly all actives have a fitted effect of over 45% in size)
Method in brief: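 Agonist-mode screen: TSHR HEK293 cells received test chemicals for half an hour at room temperature, then HTRF cAMP detection reagents for one hour prior to fluorescence measurement. Each chemical ran as a 15-concentration series, triplicated.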

[8] = qHTS assay to identify small molecule agonists of the hypoxia (HIF-1) signaling pathway - cell viability counter screen (AID 1224844; calls by dose curve; also: nearly all actives have a fitted effect of over 50% in size)
Method in brief: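 Same wells as the HIF-1 reporter screen; ME-180 cells carrying HRE-bla, 17 hr treatment at 37C; CellTiter-Glo luminescence read after 30 min at room temperature.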

[9] = qHTS assay to identify small molecule agonists of H2AX (AID 1224845; active = well fitted activation curve with a large enough effect in the signal ratio in the repeat runs, not every such curve was filed as active; the % refers to the signal ratio)
Method in brief: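 Wild-type CHO-K1 cells, plated overnight, exposed 3hr at 37C to 15 concentrations (0.76% DMSO final). Lysed, then HTRF anti-pH2AX (S139) cryptate and anti-H2AX-d2 antibodies, 24 hr room temperature; 665/620 nm emission read.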

[10] = qHTS assay to identify small molecule agonists of the hypoxia (HIF-1) signaling pathway (AID 1224846; active = well fitted activation curve with a large enough effect in the signal ratio in the repeat runs, not every such curve was filed as active; the % refers to the signal ratio)
Method in brief: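 In ME-180 cells bearing an HRE-bla construct, 17 h treatment with DMSO-dissolved compounds at 37C was followed by CCF4-AM loading to quantify reporter induction.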

[11] = qHTS assay to identify small molecule agonists of H2AX - cell viability counter screen (AID 1224847; calls by dose curve; also: top concentration of the series differs between compounds; nearly all actives have a fitted effect of over 30% in size)
Method in brief: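 Cytotoxicity counter screen in wild-type CHO-K1 cells: a 3 hr compound treatment at 37C across 15 concentrations, followed by CellTiter-Glo luminescence to gauge viable cells.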

[12] = qHTS RealTime-Glo MT Cell Viability Assay in HepG2 cells - 24 hour (AID 1224867); also: nearly all actives have a fitted effect of over 50% in size
Method in brief: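 Cell number in HepG2 cultures estimated from NanoLuc luminescence generated by metabolic reduction of a prosubstrate by living cells. The homogeneous, nonlytic format allowed repeated reads at 0, 8, 16, 24, 32 and 40 h of compound exposure.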

[13] = qHTS RealTime-Glo MT Cell Viability Assay in HEK293 cells - 32 hour (AID 1224868); also: top concentration of the series differs between compounds; nearly all actives have a fitted effect of over 50% in size
Method in brief: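 Homogeneous bioluminescent viability format in HEK293 cells (600 cells/well). Following 5 h at 37 C/5% CO2, 23 nL compound was pintooled; the signal was measured repeatedly during 40 h incubation.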

[14] = A CellTox Green Cytotoxicity Assay to monitor cytotoxicity in HEK293 cells - 0 hour (AID 1224869); also: nearly all actives have a fitted effect of over 50% in size
Method in brief: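 Homogeneous no-lysis format: HEK293 cell suspension mixed with CellTox Green reagent, seeded, incubated 5 h at 37 C/5% CO2, then dosed by pintool with compound in DMSO.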

[15] = qHTS assay to identify small molecule antagonists of the estrogen related receptor signaling pathway with the pleiotropic PPARgamma coactivator (PGC) from Tox21 10K library (AID 1224841; call rule not given here)
Method in brief: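 In the PGC/ERR line, DMSO solutions of test chemicals are pin-delivered to 2,000 cells/well six hours after dispensing. Following eighteen hours' incubation, One-Glo reagent is added and luminescence recorded.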

[16] = qHTS assay to identify small molecule agonists of the estrogen related receptor signaling pathway with the pleiotropic PPARgamma coactivator (PGC) from Tox21 10K library (AID 1224842); also: nearly all actives have a fitted effect of over 15% in size
Method in brief: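 PGC/ERR reporter cell line, 2,000 cells per well, incubated 6 h at 37 C before 23 nL compound in DMSO was added. After 18 h at 37 C, One-Glo luminescence read following 30 min at room temperature.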

[17] = qHTS assay to identify small molecule antagonists of the estrogen related receptor (ERR) signaling pathway from Tox21 library (AID 1224848); also: nearly all actives have a fitted effect of over 50% in size
Method in brief: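 Quantitative high-throughput format: ERR reporter cells (2,000/well) pre-incubated 6 h, treated 18 h at 37 C with compounds in DMSO alongside positive and negative controls, then read by ONE-Glo luminescence.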

[18] = qHTS assay to identify small molecule agonists of the estrogen related receptor (ERR) signaling pathway from Tox21 library (AID 1224849; calls by dose curve; also: nearly all actives have a fitted effect of over 15% in size); settings: ERR reporter cell line, ONE-Glo luciferase, 18 h; at 92.4 µM (top of the series) unless noted
Method in brief: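 Reporter cells (ERR, NTP source) treated with Tox21 10K compounds 18 h, 37 C. Readout: ONE-Glo luminescence, 30 min RT.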
% is scaled to controls: 0 for no effect and ±100 for the full control effect.

Nuclear receptor subfamily 1 group I member 3 (Homo sapiens), sequence (Q14994 whole entry, looked up): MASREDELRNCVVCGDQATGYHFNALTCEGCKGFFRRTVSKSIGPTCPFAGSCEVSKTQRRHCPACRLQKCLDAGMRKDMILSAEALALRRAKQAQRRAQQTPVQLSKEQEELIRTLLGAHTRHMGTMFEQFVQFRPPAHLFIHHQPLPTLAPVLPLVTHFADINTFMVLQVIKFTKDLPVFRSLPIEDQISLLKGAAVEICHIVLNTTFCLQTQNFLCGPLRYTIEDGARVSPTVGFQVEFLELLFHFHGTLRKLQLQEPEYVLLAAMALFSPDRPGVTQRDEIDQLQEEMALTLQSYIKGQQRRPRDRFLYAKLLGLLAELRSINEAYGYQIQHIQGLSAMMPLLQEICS
Luciferin 4-monooxygenase (Photinus pyralis), sequence (P08659 whole entry, looked up): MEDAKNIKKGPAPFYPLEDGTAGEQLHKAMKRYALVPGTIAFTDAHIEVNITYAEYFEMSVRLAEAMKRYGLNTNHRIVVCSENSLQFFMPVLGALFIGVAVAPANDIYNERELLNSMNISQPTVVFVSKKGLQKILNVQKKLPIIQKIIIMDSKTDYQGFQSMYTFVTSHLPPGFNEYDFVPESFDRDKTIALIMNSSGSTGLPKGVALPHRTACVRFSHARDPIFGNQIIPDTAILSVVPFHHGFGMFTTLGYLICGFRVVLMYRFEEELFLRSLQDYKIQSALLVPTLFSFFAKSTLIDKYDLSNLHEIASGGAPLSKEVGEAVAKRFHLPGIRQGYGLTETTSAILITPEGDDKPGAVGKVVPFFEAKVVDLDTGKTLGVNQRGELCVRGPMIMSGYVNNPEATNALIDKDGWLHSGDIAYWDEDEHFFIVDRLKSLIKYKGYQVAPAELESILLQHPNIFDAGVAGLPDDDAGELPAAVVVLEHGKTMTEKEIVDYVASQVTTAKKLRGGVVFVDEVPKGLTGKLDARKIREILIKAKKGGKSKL
Thyrotropin receptor (Homo sapiens), sequence (P16473 whole entry, looked up): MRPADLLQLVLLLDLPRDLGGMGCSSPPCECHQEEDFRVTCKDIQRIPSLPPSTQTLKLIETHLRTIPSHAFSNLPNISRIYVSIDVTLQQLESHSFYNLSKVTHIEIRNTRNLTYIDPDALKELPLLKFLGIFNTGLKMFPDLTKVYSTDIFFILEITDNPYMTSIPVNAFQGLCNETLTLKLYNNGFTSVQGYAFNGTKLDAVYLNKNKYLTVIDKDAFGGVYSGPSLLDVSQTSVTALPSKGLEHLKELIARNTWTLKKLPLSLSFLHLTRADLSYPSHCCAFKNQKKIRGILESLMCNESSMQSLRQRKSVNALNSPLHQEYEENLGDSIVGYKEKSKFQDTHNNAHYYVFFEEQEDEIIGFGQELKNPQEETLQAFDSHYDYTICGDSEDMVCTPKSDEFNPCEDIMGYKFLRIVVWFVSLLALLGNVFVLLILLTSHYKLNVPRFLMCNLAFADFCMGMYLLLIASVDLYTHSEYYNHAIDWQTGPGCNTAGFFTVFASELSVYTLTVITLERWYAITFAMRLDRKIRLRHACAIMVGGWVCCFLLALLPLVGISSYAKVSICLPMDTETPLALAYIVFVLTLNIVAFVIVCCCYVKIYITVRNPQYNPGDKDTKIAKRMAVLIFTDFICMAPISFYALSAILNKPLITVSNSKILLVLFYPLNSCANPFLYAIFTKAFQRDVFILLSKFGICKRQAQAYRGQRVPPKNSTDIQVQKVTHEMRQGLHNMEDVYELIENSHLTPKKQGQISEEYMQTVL

CN1C(=O)NC(=O)C(C)(C2=CCCCC2)C1=O (stereo unspecified)
inactive: Potency [1] | Potency [2] | Potency [3] | Potency [4] | Potency [5] | Potency [6] | Potency [7] | Potency [8] | Potency [9] | outcome [10] | Potency [11] | Potency [12] | Potency [13] | Potency [14]

O=C(NC(=O)c1c(F)cccc1F)Nc1ccc(OC(F)(F)C(F)OC(F)(F)F)c(Cl)c1 (stereo unspecified)
inactive: Potency [1] | Potency [2] | Potency [3] | Potency [4] | Potency [6] | Potency [15] | Potency [16] | Potency [7] | Potency [8] | Potency [9] | outcome [10] | Potency [11] | Potency [17] | activity change, positive = activation [18] -11.9% [at 42.5 µM] | Potency [12] | Potency [13] | Potency [14]

CCC(Cl)CCl (stereo unspecified)
inactive: Potency [1] | Potency [2] | Potency [3] | Potency [4] | Potency [5] | Potency [6] | Potency [15] | Potency [16] | Potency [7] | Potency [8] | Potency [9] | outcome [10] | Potency [11] | Potency [17] | activity change, positive = activation [18] -1.76% | Potency [12] | Potency [13] | Potency [14]

Cn1cc[n+](C)c1 (tested in a mixture with another compound)
inactive: Potency [1] | Potency [2] | Potency [3] | Potency [4] | Potency [5] | Potency [6] | Potency [7] | Potency [8] | Potency [9] | outcome [10] | Potency [11] | Potency [12] | Potency [13]

Cc1ccc2ccccc2c1
inactive: Potency [1] | Potency [2] | Potency [3] | Potency [4] | Potency [6] | Potency [15] | Potency [16] | Potency [7] | Potency [8] | Potency [9] | outcome [10] | Potency [11] | Potency [17] | activity change, positive = activation [18] -0.842% | Potency [12] | Potency [13]

[O-][Cl+]O
inactive: Potency [1] | Potency [2] | Potency [3] | Potency [4] | Potency [6] | Potency [15] | Potency [16] | Potency [8] | Potency [9] | outcome [10] | Potency [11] | Potency [17] | activity change, positive = activation [18] 8.47% | Potency [12] | Potency [13] | Potency [14]

C[N+](C)(C)CCCl
inactive: Potency [1] | Potency [2] | Potency [3] | Potency [4] | Potency [6] | Potency [15] | Potency [16] | Potency [7] | Potency [8] | Potency [9] | outcome [10] | Potency [11] | Potency [17] | activity change, positive = activation [18] 3.38% | Potency [12] | Potency [13] | Potency [14]

From PubChem BioAssay (Tox21)
